In PubChem BioAssay (NCI) one finds growth data, which are given here for 14 molecules.

Molecules are shown by their SMILES. This is part of a sample that, as a whole, favours compounds with a hit. Of some 83,000 tested, about 20% had one in any assay.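 Plates (96-well) were seeded with cells, treated with compound at one concentration, and incubated for 48 hours before percent growth was determined.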 Values without a mark were called inactive. Active and inactive are the calls of the source. How the source made its calls: active means growth percent below 10; inactive means the rest.

This assay concerns HL-60(TB) leukemia. The experiment in a line: NCI-60 one-dose screen, 48 h (100 = growth as untreated, 0 = no growth, -100 = all killed). As to conditions: 10 µM unless noted.
`CCOC(=O)Oc1c(OC)cc(C(=O)O[C@@H]2C[C@@H]3CN4CCc5c([nH]c6cc(OC)ccc56)[C@H]4C[C@@H]3[C@H](C(=O)OC)[C@H]2OC)cc1OC`: the growth is -27.7% (active).
In the case of `c1cnc2[nH]cc(-c3nc(-c4ccsc4)cs3)c2c1`, the growth was 104%.
As to `O=C(c1ccncc1)N1N=C(c2ccc(Cl)cc2)C[C@H]1c1cn(-c2ccccc2)nc1-c1ccccc1`, the growth was 107%.
In the case of `O=C(O)/C=C/c1cn(-c2ccccc2)nc1-c1ccc(F)cc1`, the growth was 103%.
Turning to `Cc1ccc2c(c1)c(-c1nc(-c3c[nH]c4ncccc34)cs1)cn2C`, the growth is 84.1%.
Then `Oc1ccc(N=Nc2ccccn2)c(O)c1`, with -37.3% (active); and `CCSc1ncnc2c1ncn2C1OC(CO)C(O)C1O` (centres undefined), with 20.2%; and `CSC1=N/C(=C\c2cccc(OCc3ccc(Cl)cc3)c2)C(=O)N1`, with 77.8%.
Turning to `CCCC(NC(=O)OCc1ccccc1)C(=O)O` (centres undefined), the growth was 44.9%.
`Cc1[nH]n(-c2ccccc2)c2nc3nncc3c(-c3ccc(Cl)cc3)c12`: the growth was 110%.
As to `Cc1ccc(Cl)cc1N1CCN(C(=O)[C@@H]2C[C@@H]2c2ccc(F)cc2)CC1`, the growth is 69.9%.
Take `COc1cc2ncnc(Nc3ccc(Oc4ccnc(C)c4)c(C)c3)c2cc1NC(=O)CC1CCSS1` (centres undefined): the growth is -45.8% (active).
As to `CCOCCNc1ccc(S(=O)(=O)c2ccc(N)cc2)cc1N`, the growth was 107%.
Then `N#Cc1c(NC(=O)c2ccc([N+](=O)[O-])o2)[n+]([O-])c2cc(F)c(F)cc2[n+]1[O-]`, with 90.2%.
